In PubChem BioAssay (NCATS):
Unmarked numbers belong to inactive results. Records with an inconclusive call do not appear. A call without a number means that no potency is given here. Calls of active or inactive are those of the source. The call rests on the fitted dose curve; in most records, active means well fitted curve in the direction sought with a large enough effect; inconclusive means small, poorly fitted or top-dose-only effect, or another doubt; inactive means no such curve, though single readings can be large or run the other way. Residues, ends and D or L forms follow the SMILES beside them. *: point of attachment. Cbz = O=C(OCc1ccccc1)*

Experiments:
[1] = biological target: T1, Hexokinase-4 (Homo sapiens) + Glucokinase regulatory protein (Homo sapiens) (UniProt P35557+Q14397); experiment: qHTS assay for inhibitors of recombinant human GCK-GKRP interaction: Diaphorase-coupled assay (AID 743205); further: potency means the concentration at half of the fitted maximal effect
T1 sequence (P35557 whole entry, looked up): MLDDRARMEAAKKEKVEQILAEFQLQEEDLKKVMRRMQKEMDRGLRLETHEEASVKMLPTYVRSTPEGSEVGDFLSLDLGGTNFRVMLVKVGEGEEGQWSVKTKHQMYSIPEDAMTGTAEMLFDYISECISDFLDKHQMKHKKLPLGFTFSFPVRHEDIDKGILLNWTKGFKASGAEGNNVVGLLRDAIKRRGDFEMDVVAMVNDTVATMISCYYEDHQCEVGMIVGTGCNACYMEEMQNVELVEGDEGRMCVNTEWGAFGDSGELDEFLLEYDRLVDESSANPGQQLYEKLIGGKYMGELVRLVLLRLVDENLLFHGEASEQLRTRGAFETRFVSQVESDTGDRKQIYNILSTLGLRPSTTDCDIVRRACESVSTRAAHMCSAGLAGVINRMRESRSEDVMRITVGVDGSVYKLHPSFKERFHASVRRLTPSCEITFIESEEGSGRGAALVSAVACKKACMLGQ
T1 sequence (Q14397 whole entry, looked up): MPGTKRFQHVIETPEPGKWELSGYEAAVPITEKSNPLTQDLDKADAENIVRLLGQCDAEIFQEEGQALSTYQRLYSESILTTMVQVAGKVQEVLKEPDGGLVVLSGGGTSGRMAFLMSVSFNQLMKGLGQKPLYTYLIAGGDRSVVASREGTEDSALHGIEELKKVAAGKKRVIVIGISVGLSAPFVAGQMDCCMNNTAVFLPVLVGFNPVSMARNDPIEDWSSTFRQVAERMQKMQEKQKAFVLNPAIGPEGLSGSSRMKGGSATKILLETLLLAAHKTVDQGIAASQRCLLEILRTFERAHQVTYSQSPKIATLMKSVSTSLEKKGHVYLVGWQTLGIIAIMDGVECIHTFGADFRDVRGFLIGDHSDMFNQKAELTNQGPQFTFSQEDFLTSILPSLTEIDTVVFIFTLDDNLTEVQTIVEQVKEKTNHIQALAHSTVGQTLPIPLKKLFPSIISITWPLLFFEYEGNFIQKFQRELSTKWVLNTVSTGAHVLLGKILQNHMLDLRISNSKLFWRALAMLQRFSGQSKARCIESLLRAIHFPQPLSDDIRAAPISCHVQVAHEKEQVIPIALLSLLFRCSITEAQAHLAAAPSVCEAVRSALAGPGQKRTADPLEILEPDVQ
Summary of the method: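 25 mM Hepes pH 7.6, 5 mM glucose, 0.4 mM ATP, 4 U/ml G6PDH; 10 nM each GST-GCK/FLAG-GKRP. Kinetic fluorescence read, 1/min × 30 min. Normalized: DMSO ± enzyme = max/min.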

[2] = biological target: T1, Hexokinase-4 (Homo sapiens) + Glucokinase regulatory protein (Homo sapiens); experiment: qHTS assay for inhibitors of recombinant human GCK-GKRP interaction: ADP-Glo assay (AID 743206); further: potency means the concentration at half of the fitted maximal effect
Summary of the method: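 GST-GCK and FLAG-GKRP (15 nM each in the dispensed mix, with 2 uM S6P) react with 0.4 mM ATP and 5 mM glucose (final) in Hepes pH 7.6 for 60 min at room temperature. ADP is measured by ADP-Glo luminescence.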

[3] = biological target: T1, Hexokinase-4 (Homo sapiens) + Glucokinase regulatory protein (Homo sapiens); experiment: qHTS assay for inhibitors of recombinant human GCK-GKRP interaction: HTRF assay (AID 743207); further: potency means the concentration at half of the fitted maximal effect
Summary of the method: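 5 nM GST-GCK + 5 nM FLAG-GKRP + 2 uM S6P, pH 7.1 buffer (25 mM Hepes, 2 mM MgCl2, 25 mM KCl, 1 mM DTT, Tween/BSA); pin-transferred cpd; anti-FLAG XL665/anti-GST K; 60 min RT; HTRF.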

[4] = qHTS Assay for Identifying Gametocytocidal Compounds (AID 743244);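 further: actives lower the fluorescent signal which means gametocytes are killed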; settings: P. falciparum 3D7 stage III-V gametocytes, alamarBlue, 72 h; max response: hits give low values
Summary of the method: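 A resazurin-based viability read-out was applied to mature P. falciparum gametocytes: 72 h compound treatment, then 24 h dye incubation, with falling fluorescence signalling gametocytocidal effect.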

Row | SMILES | Potency [1] | Potency [2] | Potency [3] | max response [4] [%]
1 | O=C(O)C1=CC(=C(c2ccc(O)c(C(=O)O)c2)c2ccc(O)c(C(=O)O)c2)C=CC1=O | 25.1 µM (active) | 4.47 µM (active) | 2.51 µM (active) | 
2 | COc1ccc2c(c1)CCC1C2CC[C@@]2(C)C1CC[C@@H]2NCCCCCCN1C(=O)C=CC1=O (stereo not given in full) | inactive | inactive |  | 
3 | O=c1cc(-c2ccccc2)[nH]c2nc(Cl)ccc12 | inactive | inactive |  | 
4 | Nc1ccc(-c2nc3ccc(-c4nc5ccc(N)cc5[nH]4)cc3[nH]2)cc1 | inactive | inactive |  | 
5 | CCC1(O)CC2CN(CCc3c([nH]c4ccccc34)[C@@](C(=O)OC)(c3cc4c(cc3OC)N(C)C3[C@]45CCN4CC=C[C@@](CC)([C@@H](OC(C)=O)[C@]3(O)C(=O)OC)[C@H]45)C2)C1 (stereo not given in full) | inactive | inactive | inactive | 
6 | CC(N)=NCCCC[C@@H](N)C(=O)O | inactive | inactive |  | 
7 | Clc1nccc2c1ccc1ccccc12 | inactive | inactive | inactive | 
8 | C[C@@]1(C2CCCC2)Cc2cc(OCC(=O)O)c(Cl)c(Cl)c2C1=O | inactive | inactive | inactive | 
9 | Cc1ccc2c(c1)C(N1CCN(C)CC1)=Nc1cccnc1N2 | inactive | inactive | inactive | 
10 | CN(C)CCCc1cc(C(=O)Nc2ccc(-c3ccncc3)cc2)ccc1O | inactive | inactive | inactive | 
11 | N=C(N)c1ccc(N)cc1 | inactive |  |  | 
12 | O=C(O)c1cc(=O)cc(C(=O)O)[nH]1 | inactive | inactive |  | 
13 | O=C(N[C@@H](Cc1ccccc1)C(=O)CCl)OCc1ccccc1 | inactive | inactive | inactive | 
14 | NC(=O)CC[C@H](N)C(=O)O | inactive | inactive |  | 
15 | Cc1cc(Cn2cnc3c2C[C@@H](C(=O)O)N(C(=O)C(c2ccccc2)c2ccccc2)C3)ccc1N | inactive |  |  | 
16 | COc1cc([C@@H]2c3cc4c(cc3[C@H](O)C3COC(=O)[C@@H]32)OCO4)cc(OC)c1OC (stereo not given in full) | inactive |  |  | 
17 | COc1cc(C(O)CO)ccc1O (stereo not given) | inactive | inactive |  | 
18 | Cn1ccnc1 | inactive | inactive |  | 
19 | C[C@@H](NCCc1ccc(O)cc1)[C@@H](O)c1ccc(O)cc1 | inactive | inactive | inactive | 
20 | C=C(C)C1CC=C(C(=O)O)CC1 (stereo not given) | inactive | inactive | inactive | 

Row | SMILES | Potency [1] | Potency [2] | Potency [3] | max response [4] [%]
21 | NC/C=C\C(=O)O | inactive | inactive | inactive | 
22 | C=CCN1CCc2cc(O)c(O)cc2C(c2ccccc2)C1 (stereo not given) | inactive | inactive |  | 
23 | O=c1cc(O)cc(/C=C/c2ccc(O)c(O)c2)o1 | inactive | inactive | inactive | 
24 | CC[n+]1c(/C=C/C=C2/N(C)c3ccccc3C2(C)C)sc2ccccc21 | inactive | inactive |  | 
25 | c1ccc(CN2CCC3(CCCc4ccccc43)CC2)cc1 | inactive | inactive | inactive | 
26 | NC1CCN(O)C1=O (stereo not given) | inactive | inactive | inactive | 19.4
27 | Cn1cc(C(F)(F)F)nc1-c1ccc(OCC(O)CNCCOc2ccc(O)c(C(N)=O)c2)cc1 (stereo not given) | inactive | inactive | inactive | 26.1
28 | Oc1ccc(Cn2cc[nH]c2=S)cc1 | inactive | inactive | inactive | 24
29 | COC(=O)C1=C(C)NC(C)=C([N+](=O)[O-])C1c1ccccc1C(F)(F)F (stereo not given) | inactive | inactive | inactive | 19.5
30 | CNC(=O)c1cc2c(cn1)[nH]c1ccccc12 | inactive | inactive | inactive | 10.2
31 | N[C@@H](CCCC(=O)O)C(=O)O | inactive | inactive | inactive | 28.3
32 | CCN(CC)CCOC(=O)c1cc(Cl)c(N)cc1OC | inactive | inactive | inactive | 40.4
33 | Nn1nnc2ccccc21 | inactive | inactive | inactive | 16.9
34 | CC(C)[C@H](NC(=O)OCc1ccccc1)C(=O)N[C@H](C=O)Cc1ccccc1 (Cbz-Val-Phe-aldehyde) | inactive | inactive | inactive | 7.9
35 | CN1CCc2cc(Cl)c(O)cc2[C@@H](c2ccccc2)C1 | inactive | inactive | inactive | 34.1
36 | O=C(OCCN1CCOCC1)C1(c2ccccc2)CCCCC1 | inactive | inactive | inactive | 16.2
37 | CN1C2CCC1CC(OC(c1ccccc1)c1ccccc1)C2 (stereo not given) | inactive | inactive | inactive | 31
38 | O=c1[nH]ccc2c(O)cccc12 | inactive | inactive | inactive | 22.6
39 | CCCCCC[C@@H]([C@@H](C)O)n1cnc2c(N)ncnc21 | inactive | inactive | inactive | 12
